The values below come from PubChem BioAssay (NCATS).

For assay [1], the target named is Glucocorticoid receptor (Homo sapiens) (UniProt P04150). Kind of assay: GR-GFP Redistribution (AID 450). Note: potency is the fitted concentration of half-maximal effect.
For assay [2] the target is unchanged. As to the kind of experiment: GR-EFC Redistribution (AID 451; calls by dose curve; note: potency is the fitted concentration of half-maximal effect). As to conditions: CHO-K1 GR-EFC translocation, beta-gal luminescence, 2 h. Put shortly:
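CHO-K1 cells expressing nuclear EA and GR-ED fragments of b-gal; compounds titrated up to 46 uM final, 2 h at 37 C. GR nuclear translocation read as complemented b-gal luminescence after 1 h RT detection.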

In assay [3] the target is Mitogen-activated protein kinase 10 (Mus musculus) (UniProt Q61831). Kind of assay: JNK3 AlphaScreen Assay (AID 530; active = well fitted curve in either direction with a large enough effect, not every such curve was filed as active;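 note: kinase came from lysate of stimulated human HepG2 cells; signal reports phosphorylation of biotinylated GST-cJun 1-79 at Ser73 with 10 µM ATP; series mostly up to about 57 µM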). Put shortly:
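Pre-activated (IL-1β/TNFα) JNK3 in HepG2 lysates phosphorylates biotin-GST-cJun(1-79), 10 uM ATP; anti-phospho-cJun(Ser73) AlphaScreen read at room temperature, pH 7.6 Tris buffer. Compounds pre-incubated 15 min as titrations.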

Assay [4] has as its target 3',5'-cyclic-AMP phosphodiesterase 4B (Homo sapiens) (UniProt Q07343). Kind of assay: qHTS Assay for Inhibitors of PDE-IV (AID 607; active = well fitted activation curve with a large enough effect in the main read-out, with a control signal flat, not every such curve was filed as active). The procedure, abridged: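 HEK293 ACTOne cells with CNG channel (1000/well), endogenous PDE4; membrane potential dye, compounds up to 22.9 uM final. Fluorescence Ex 535/Em 590; RO 20-1724 (100 uM final) as reference.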
In general terms: Quantitative high-throughput screening tests each substance at several concentrations.

For assay [5], the target named is Cytochrome P450 2D6 (Homo sapiens) (UniProt P10635). As to the kind of experiment: qHTS Assay for Inhibitors and Substrates of Cytochrome P450 2D6 (AID 891; active = well fitted inhibition curve with a large enough effect;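 note: luciferin methyl ether substrate demethylated by CYP2D6 with NADPH regeneration; nearly all actives have a fitted effect of over 60% in size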). Put shortly: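 Human CYP2D6 (5 nM) with 30 uM Luciferin-ME EGE (at Km) in 100 mM KPO4, compound preincubated 10 min, then NADPH regeneration system for 60 min at room temperature. Luciferin read by luminescence; normalized to 1.43 uM quinidine.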

The target of assay [6] is Cytochrome P450 2C19 (Homo sapiens) (UniProt P33261). As to the kind of experiment: qHTS Assay for Inhibitors and Substrates of Cytochrome P450 2C19 (AID 899; active = well fitted inhibition curve with a large enough effect; note: nearly all actives have a fitted effect of over 60% in size). The procedure, abridged: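 Luminescent read-out of luciferin formed from Luciferin-H EGE (10uM, equal to KM). Enzyme 5nM in 50mM KPO4; compound added, 10 min at 37C, then NADPH regenerating system for 60 min at 37C. Full inhibition defined by 57uM ketoconazole.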

The target of assay [7] is Cytochrome P450 2C9 (Homo sapiens) (UniProt P11712). As to the kind of experiment: qHTS Assay for Inhibitors and Substrates of Cytochrome P450 2C9 (AID 883; active = well fitted inhibition curve with a large enough effect; note: nearly all actives have a fitted effect of over 60% in size). Put shortly: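 10nM CYP2C9 + 100uM Luciferin-H (=KM), 25mM KPO4; cpd 10 min 37C; NADPH regen, 60 min 37C; stop/detect with P450 Glo-Buffer 20 min; luminescence. Norm. to 57uM sulphaphenazole as full inhibition.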

Unmarked numbers belong to inactive results. Inconclusive results are not listed. Calls of active or inactive are those of the source.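 Rule for the calls, unless noted: active = compounds whose dose series gives a full or clear partial fitted curve of increased nuclear translocation; inconclusive = weak partial curve or effect only at the top dose; inactive = no dose-dependent translocation response.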

Chain of Glucocorticoid receptor (Homo sapiens) (P04150 whole entry, looked up): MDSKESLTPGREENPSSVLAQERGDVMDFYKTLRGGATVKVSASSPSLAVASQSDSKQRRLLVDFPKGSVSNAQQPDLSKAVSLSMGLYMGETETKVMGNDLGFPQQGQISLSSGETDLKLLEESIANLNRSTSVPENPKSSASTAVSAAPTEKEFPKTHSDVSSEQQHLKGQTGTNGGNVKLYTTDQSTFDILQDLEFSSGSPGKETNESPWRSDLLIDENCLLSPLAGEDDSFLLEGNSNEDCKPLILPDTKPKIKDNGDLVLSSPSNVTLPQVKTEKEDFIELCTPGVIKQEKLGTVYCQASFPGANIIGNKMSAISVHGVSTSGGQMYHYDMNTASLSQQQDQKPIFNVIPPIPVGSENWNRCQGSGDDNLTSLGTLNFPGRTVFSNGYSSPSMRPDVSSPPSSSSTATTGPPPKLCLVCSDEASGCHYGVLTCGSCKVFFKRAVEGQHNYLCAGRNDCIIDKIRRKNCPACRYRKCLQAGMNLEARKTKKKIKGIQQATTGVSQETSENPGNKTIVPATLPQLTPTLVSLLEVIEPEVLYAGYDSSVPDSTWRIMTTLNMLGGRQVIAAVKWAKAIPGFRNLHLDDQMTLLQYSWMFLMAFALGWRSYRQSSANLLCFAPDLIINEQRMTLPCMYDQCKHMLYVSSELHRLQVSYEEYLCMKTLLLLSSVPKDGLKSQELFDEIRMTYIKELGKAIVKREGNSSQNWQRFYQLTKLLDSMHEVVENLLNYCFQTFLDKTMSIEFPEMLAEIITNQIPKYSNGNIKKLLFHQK
Chain of 3',5'-cyclic-AMP phosphodiesterase 4B (Homo sapiens) (Q07343 whole entry, looked up): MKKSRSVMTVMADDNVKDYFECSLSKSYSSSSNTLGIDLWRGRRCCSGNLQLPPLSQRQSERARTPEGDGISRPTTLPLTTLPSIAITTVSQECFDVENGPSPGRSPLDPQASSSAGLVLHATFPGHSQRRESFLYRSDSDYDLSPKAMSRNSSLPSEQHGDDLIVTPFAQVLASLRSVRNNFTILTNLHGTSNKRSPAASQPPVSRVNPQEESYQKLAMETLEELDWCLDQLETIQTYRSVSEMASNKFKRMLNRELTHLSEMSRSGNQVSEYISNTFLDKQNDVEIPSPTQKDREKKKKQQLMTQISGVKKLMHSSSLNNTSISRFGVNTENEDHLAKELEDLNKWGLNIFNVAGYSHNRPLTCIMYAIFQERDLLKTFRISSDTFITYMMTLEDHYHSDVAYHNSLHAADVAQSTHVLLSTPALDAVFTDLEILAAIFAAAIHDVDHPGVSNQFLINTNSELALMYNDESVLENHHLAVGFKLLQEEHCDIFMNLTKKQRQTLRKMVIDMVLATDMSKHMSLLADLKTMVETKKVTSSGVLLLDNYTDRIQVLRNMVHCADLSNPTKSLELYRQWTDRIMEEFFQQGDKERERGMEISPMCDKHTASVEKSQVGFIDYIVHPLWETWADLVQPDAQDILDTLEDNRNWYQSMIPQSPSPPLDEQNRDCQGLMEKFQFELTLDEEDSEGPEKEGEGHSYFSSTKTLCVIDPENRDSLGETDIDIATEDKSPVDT
Chain of Cytochrome P450 2D6 (Homo sapiens) (P10635 whole entry, looked up): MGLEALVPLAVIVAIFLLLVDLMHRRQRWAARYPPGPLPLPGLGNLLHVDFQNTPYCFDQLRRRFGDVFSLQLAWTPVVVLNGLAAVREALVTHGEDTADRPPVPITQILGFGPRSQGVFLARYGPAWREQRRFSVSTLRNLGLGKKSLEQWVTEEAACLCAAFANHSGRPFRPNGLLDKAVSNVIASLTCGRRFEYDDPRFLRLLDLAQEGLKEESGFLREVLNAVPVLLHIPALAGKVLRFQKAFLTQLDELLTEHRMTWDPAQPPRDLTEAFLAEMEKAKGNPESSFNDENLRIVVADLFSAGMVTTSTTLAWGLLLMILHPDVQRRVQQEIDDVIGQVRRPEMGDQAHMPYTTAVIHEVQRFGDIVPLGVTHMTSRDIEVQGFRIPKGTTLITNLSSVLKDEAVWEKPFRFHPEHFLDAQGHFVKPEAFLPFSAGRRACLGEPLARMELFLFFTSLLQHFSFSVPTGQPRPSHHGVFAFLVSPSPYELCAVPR
Chain of Cytochrome P450 2C19 (Homo sapiens) (P33261 whole entry, looked up): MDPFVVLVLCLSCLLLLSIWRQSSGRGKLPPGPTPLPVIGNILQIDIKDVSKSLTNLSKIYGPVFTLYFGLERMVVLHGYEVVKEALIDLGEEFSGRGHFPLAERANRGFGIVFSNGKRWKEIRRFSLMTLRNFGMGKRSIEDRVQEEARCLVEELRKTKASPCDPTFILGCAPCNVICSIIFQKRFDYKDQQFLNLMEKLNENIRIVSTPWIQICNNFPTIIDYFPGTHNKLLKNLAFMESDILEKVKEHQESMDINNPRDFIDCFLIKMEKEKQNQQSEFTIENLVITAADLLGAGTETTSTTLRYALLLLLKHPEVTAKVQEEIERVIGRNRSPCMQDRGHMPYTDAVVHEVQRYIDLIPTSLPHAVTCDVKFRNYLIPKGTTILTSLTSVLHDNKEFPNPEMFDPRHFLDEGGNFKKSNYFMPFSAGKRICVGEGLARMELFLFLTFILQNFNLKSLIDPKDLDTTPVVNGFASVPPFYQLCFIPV
Chain of Cytochrome P450 2C9 (Homo sapiens) (P11712 whole entry, looked up): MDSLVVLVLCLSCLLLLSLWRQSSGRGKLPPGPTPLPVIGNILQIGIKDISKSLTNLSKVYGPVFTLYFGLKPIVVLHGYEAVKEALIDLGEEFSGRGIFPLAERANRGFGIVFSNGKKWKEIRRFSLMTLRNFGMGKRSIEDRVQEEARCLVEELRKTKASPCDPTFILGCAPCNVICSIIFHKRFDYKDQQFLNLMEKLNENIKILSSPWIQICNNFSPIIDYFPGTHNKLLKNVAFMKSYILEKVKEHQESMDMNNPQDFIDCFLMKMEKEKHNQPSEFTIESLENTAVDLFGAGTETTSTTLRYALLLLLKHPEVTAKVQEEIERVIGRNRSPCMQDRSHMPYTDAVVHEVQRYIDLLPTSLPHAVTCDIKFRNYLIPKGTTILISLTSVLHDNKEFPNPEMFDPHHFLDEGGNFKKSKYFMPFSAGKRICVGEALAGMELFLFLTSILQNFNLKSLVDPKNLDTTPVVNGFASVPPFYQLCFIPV

Consider `COc1ccc(-c2coc3ccc(O[C@@H]4O[C@@H](COC(C)=O)[C@@H](OC(C)=O)[C@@H](OC(C)=O)[C@H]4OC(C)=O)cc3c2=O)cc1`, for which the Potency in assay [1] and in assay [2] was over 46 µM in each case. In addition, the Potency result in assay [3], in assay [4], in assay [5] and in assay [6] was “inactive” in each case.

For `Cn1c(NCc2ccco2)nc2c1c(=O)n(Cc1ccc(Cl)c(Cl)c1)c(=O)n2C`, the Potency in assay [1] is over 20.6 µM.

With `CN1C[C@H](C(=O)N[C@]2(C)O[C@@]3(O)[C@H]4CCCN4C(=O)[C@@H](Cc4ccccc4)N3C2=O)C[C@H]2c3cccc4[nH]cc(c34)C[C@@H]21`, the Potency in assay [1] and in assay [2] was over 46 µM each time. Also, the Potency result in assay [3] and in assay [4] was “inactive” throughout.

`O=C(NCc1ccccn1)c1coc(=O)c(Br)c1`: the Potency in assay [1] was over 20.6 µM.

For the molecule `Cc1ccccc1N1C(=O)CC(Sc2nnc(-c3ccccc3)o2)C1=O` (stereo unspecified), the Potency in assay [1] is over 20.6 µM.

On to `COc1ccc(C(=O)c2sc(NC(C)C)nc2N)cc1OC`, for which the Potency in assay [1] is over 20.6 µM.

On to `C[C@@H]1O[C@@H](OC[C@@H]2O[C@@H](Oc3c(-c4ccc(O)c(O)c4)oc4cc(O)cc(O)c4c3=O)[C@H](O)[C@H](O)[C@@H]2O)[C@H](O)[C@H](O)[C@@H]1O`, for which the Potency in assay [1] and in assay [2] was over 46 µM in each case. Besides, the Potency result in assay [3], in assay [4], in assay [7], in assay [5] and in assay [6] was “inactive” each time.

As for `Cc1oc2cc(O)ccc2c(=O)c1-c1cnn(-c2ccccc2)c1`, the Potency in assay [1] was over 20.6 µM.

In the case of `CC(=O)O[C@H]1C(=O)[C@]2(C)[C@H]([C@H](OC(=O)c3ccccc3)[C@@]3(O)C[C@H](OC(=O)[C@@H](O)[C@@H](NC(=O)c4ccccc4)c4ccccc4)C(C)=C1C3(C)C)[C@]1(OC(C)=O)CO[C@@H]1C[C@@H]2O`, the Potency in assay [1] and in assay [2] was over 46 µM in each case. The Potency result in assay [3] and in assay [4] was “inactive” each time.
